Results taken from PubChem BioAssay AID2322 (Broad Institute, 2010).
The whole screen tested about 27,000 compounds, of which about 120 (0.44%) were called active. No stated cut-off is given here; in the data, active means inhibition above about 20%; inconclusive means no clear call, values can overlap the other calls; inactive means below that. Only a selection was taken, and actives are over-represented in it overall.

These compounds were tested against Serine/threonine-protein kinase 33 (Homo sapiens) (UniProt Q9BYT3) (assay: STK33 kinase inhibitors, primary screen, biochemical, luminescence, ADP-Glo, MBP substrate (AID 2322)). Conditions: at 12.5 µM, hits give high values.
Chain of Serine/threonine-protein kinase 33 (Homo sapiens) (Q9BYT3 whole entry, looked up): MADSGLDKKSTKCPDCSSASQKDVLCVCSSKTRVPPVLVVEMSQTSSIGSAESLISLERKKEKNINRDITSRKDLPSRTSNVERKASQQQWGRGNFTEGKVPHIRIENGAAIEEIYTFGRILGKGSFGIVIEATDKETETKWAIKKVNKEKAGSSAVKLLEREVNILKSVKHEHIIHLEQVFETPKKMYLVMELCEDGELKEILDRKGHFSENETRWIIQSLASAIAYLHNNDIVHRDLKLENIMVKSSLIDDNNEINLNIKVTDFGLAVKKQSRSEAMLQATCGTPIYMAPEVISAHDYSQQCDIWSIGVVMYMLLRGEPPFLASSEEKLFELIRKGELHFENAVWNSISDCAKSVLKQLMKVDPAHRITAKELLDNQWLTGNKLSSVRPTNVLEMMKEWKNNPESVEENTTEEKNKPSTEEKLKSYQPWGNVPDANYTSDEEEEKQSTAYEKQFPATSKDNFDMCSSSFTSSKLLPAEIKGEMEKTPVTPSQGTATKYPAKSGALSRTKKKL

SMILES	inhibition
c1ccc(Cn2c3ccccc3c3nnc(SCc4ccc5nonc5c4)nc32)cc1	2.04% (inactive)
COC(=O)c1ccc(NC(=O)CSc2nc(-c3ccccc3)cc(=O)[nH]2)cc1	4.41% (inactive)
CS(=O)(=O)CCC(C(=O)N1CCOCC1)N1C(=O)c2ccc(Br)cc2C1=O (stereo not given)	-0.215% (inactive)
O=C(CN1C(=O)COc2ccc(Cl)cc21)Nc1ccc(N2CCOCC2)cc1	6.98% (inactive)
O=[N+]([O-])c1ccc(NCCNCc2cccnc2)cc1	0.298% (inactive)
C[C@@H]1CCCCO[C@H](CN(C)C(=O)NC2CCCCC2)[C@@H](C)CN([C@H](C)CO)C(=O)c2cc(NS(=O)(=O)c3ccc(F)cc3)ccc2O1	-0.501% (inactive)
S=c1cc(-c2ccccc2)oc(-c2ccccc2)c1	9.05% (inactive)
CS(=O)(=O)N(CC(=O)Nc1ccc(F)cc1F)c1cc(Cl)c(Cl)cc1Cl	-1.13% (inactive)
COc1ccc(N(CC(=O)Nc2cc(C)ccc2OC)S(C)(=O)=O)cc1Cl	-2.26% (inactive)
C[C@@H]1CN([C@H](C)CO)C(=O)Cc2cc(NC(=O)CCCN(C)C)ccc2O[C@H]1CN(C)S(=O)(=O)c1cccs1	-0.927% (inactive)
CN(CC(=O)Nc1c(F)cccc1F)S(=O)(=O)c1ccc(Cl)cc1	0.176% (inactive)
C(=C\c1nn2c(C3COc4ccccc4O3)nnc2s1)/c1ccccc1 (stereo not given)	-1.1% (inactive)
CN(CC(=O)Nc1ccc(C#N)cc1)S(=O)(=O)c1ccc(Cl)cc1	4.42% (inactive)
Cc1cc(C)cc(OCC(=O)Nc2cccc(-c3nnc(-c4ccccc4)o3)c2)c1	4.59% (inactive)
O=C(c1ccc(NCc2cccnc2)c([N+](=O)[O-])c1)N1CCCCC1	2.99% (inactive)
Cc1ccc(-n2c(SCC(=O)Nc3cccc(C)c3C)nc3ccccc3c2=O)cc1	-0.698% (inactive)
CCc1ccccc1NC(=O)COc1cc(O)c2c(=O)cc(-c3ccccc3)oc2c1	6.95% (inactive)
Cc1ccc(NC(=O)CSc2ncnc3sc(C)c(C)c23)cc1	5.19% (inactive)
C[C@H]1CN([C@@H](C)CO)C(=O)CCCn2cc(nn2)CO[C@@H]1CN(C)S(=O)(=O)c1ccc(-c2ccccc2)cc1	-9.48% (inactive)
COC(=O)c1sccc1NC(=O)COc1cc(C)ccc1Cl	6.51% (inactive)
COc1ccc(N(CC(=O)Nc2ccc(F)c(F)c2)S(C)(=O)=O)cc1OC	0.788% (inactive)
CCOC(=O)c1c(NC(=O)CSc2ncn[nH]2)sc2c1CCC2	3.47% (inactive)
Cc1cccc(NC(=O)CSc2nnc3c4ccccc4nc(-c4ccccc4)n23)c1	-2.64% (inactive)
CC(C)c1ccc(OCC(O)Cn2cnc3ccccc32)cc1 (stereo not given)	0.565% (inactive)
Cc1cc(C)c2oc(-c3cccc(NC(=O)COc4ccc(Br)cc4)c3C)nc2c1	5.61% (inactive)

SMILES	inhibition
O=C(CSc1nc2ccc(NC(=O)c3ccccc3Cl)cc2s1)Nc1ccc(F)cc1	0.13% (inactive)
COc1ccc(S(=O)(=O)Nc2ccc3c(c2)C(=O)N([C@H](C)CO)C[C@H](C)[C@@H](CN(C)Cc2ccc(-c4ccccc4)cc2)O3)cc1	2.44% (inactive)
CCOC(=O)CCSc1nnc2c3ccccc3n(C)c2n1	0.466% (inactive)
CC(C)CN1C(=O)[C@@]2(Cc3ccccc31)c1ccccc1C(=O)N(C1CCCCC1)[C@H]2c1ccc(CO)cc1	-0.707% (inactive)
O=C(CSc1nnc(-c2ccccc2)n1-c1ccc(Cl)cc1)Nc1ccc(Cl)cc1	-3.34% (inactive)
C[C@H](CO)N1C[C@H](C)[C@@H](CN(C)S(=O)(=O)c2ccc(F)cc2)OCc2cnnn2CCCC1=O	3.05% (inactive)
C[C@@H]1CN([C@@H](C)CO)C(=O)Cc2cc(NC(=O)C3CCCCC3)ccc2O[C@@H]1CN(C)Cc1ccncc1	0.459% (inactive)
CCOc1ccccc1NC(=O)C1C(C(=O)O)C2C=CC1C21CC1 (stereo not given)	-4.9% (inactive)
O=C(CSc1nc2sc3c(c2c(=O)[nH]1)CCC3)Nc1ccccc1C(F)(F)F	-3.77% (inactive)
O=[N+]([O-])c1cccc(NC(=S)Nc2nn(Cc3ccc(Cl)cc3Cl)cc2Cl)c1	1% (inactive)
Cc1cc(Cl)ccc1NC(=O)CN(c1ccc(Cl)c(Cl)c1)S(C)(=O)=O	-1.61% (inactive)
COc1cc(/C=C2\Oc3cc(O)cc(O)c3C2=O)ccc1O	80.7% (active)
Cc1nn(CC(=O)NCc2ccccn2)c(C)c1[N+](=O)[O-]	-1.47% (inactive)
Cc1nnc(SCC(=O)Nc2cc(C(F)(F)F)ccc2Cl)s1	3.42% (inactive)
O=C(CSc1nc2c(c(C(F)(F)F)n1)CCCC2)N1c2ccccc2Sc2ccccc21	2.75% (inactive)
Cc1noc(C)c1NC(=O)Nc1ccc2c(c1)C(=O)N([C@H](C)CO)C[C@H](C)[C@@H](CN(C)Cc1ccc3c(c1)OCO3)OCCCC[C@@H](C)O2	-1.44% (inactive)
CN(CC(=O)Nc1ccc(Br)cc1)S(=O)(=O)c1ccc2ccccc2c1	-0.268% (inactive)
C[C@H](CO)N1C[C@H](C)[C@H](CN(C)S(=O)(=O)c2ccccc2)Oc2ccc(NC(=O)Cn3cnnn3)cc2C1=O	1.24% (inactive)
CCN(CC)C(=O)c1ccc(O)c(OC)c1	1.6% (inactive)
COc1ccc(N2C(=O)CC(SCC(=O)Nc3ccccc3F)C2=O)cc1 (stereo not given)	0.679% (inactive)
O=[N+]([O-])c1ccccc1-c1ccc(CN2CCN3CCCC3C2C2CCCCC2)o1 (stereo not given)	-1.45% (inactive)
C[C@@H]1CN([C@@H](C)CO)C(=O)CCCn2cc(nn2)CO[C@@H]1CN(C)S(=O)(=O)c1cccc(F)c1	-2.04% (inactive)
COc1cc2c(cc1NC(=O)CN(C)S(=O)(=O)c1ccc(Br)cc1)oc1ccccc12	-2.44% (inactive)
O=C(O)CCNS(=O)(=O)c1ccc2c(c1)OCCO2	1.73% (inactive)
Cc1ccc(S(=O)(=O)N(C)C[C@H]2Oc3ccc(NC(=O)Nc4cccc5ccccc45)cc3CC(=O)N([C@H](C)CO)C[C@H]2C)cc1	5.7% (inactive)
